The subject of this test is LXRb:RXRa (NR concentration 270 nM, RXRa partner concentration 90 nM). As to the kind of experiment: PBM binding z-score (relative to random genomic background probes); higher = stronger binding; sequences stand for … in GC…GCGATTGACAGCGTAGAATGAAGG
As for the experimental part: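 Protein-binding microarray (Agilent 4x180K custom design, double-stranded 60-nt probes: 5' GC cap, 34-nt variable region, 24-nt constant primer region; full probe sequence given). Purified or IVT nuclear receptor:RXRα heterodimers (3:1 NR:RXRα, mostly 270:90 nM) or homodimers were incubated for 1 h in PBS with 2% milk and no ligand, then detected with Alexa488 antibodies. Fluorescence from o1-orientation probes (~5 replicates averaged) was converted to z-scores against 500 random hg19 background probes. Variable regions are seed direct-repeat (DR0–DR5) sites, all their single-nucleotide variants and half-site ablations.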
Sequence ATATGTAGTTTATCGGGTCATTCAGTTTGCGCAT came in with a PBM binding z-score of 2.94. CGTCCAAGGTTAAGGTCAGTGAAAGAGACTCGAA had a PBM binding z-score of 2.62. Take GCTTACAGGTCAAAGGTTATAGCATGAATAGAAT: the PBM binding z-score amounted to 6.06. Regarding CCTACTGGGCCACGAAAGGCCATTGATTCAGTGA, the PBM binding z-score was -0.37. As for AGAATGAGATTACCAAAGATCAGGGAAACGCTTG, the PBM binding z-score is -0.266. For the sequence TGTCAAAGTTCAAAGGTGACGTAAGTATCCACAC, the PBM binding z-score is 5.06.

As for TCTAGTCGGTCAAAGGTCACACACTCGAAATGCG, the PBM binding z-score was determined as 5.97. Sequence AGAATGGGGTTACCAAAGATCAGGGAAACGCTTG came in with a PBM binding z-score of 5.03. The figure for ATCGAAAGGTCCACGAGGTGAGTATACACCGTTT is -0.0349; for CGAACTAGGTCGTCCAGGACAGTGAATACATTGA it is 0.123; for AGTCAAAGTTCATCTAGGTAACATAAGATATGCT it is 3.93. Sequence GCTAGTTGGTCAGTAAAAGGTGACACACCGGTCG gave a PBM binding z-score of 0.263.

As to CCTACTGGGCCACTAAAGGTCATTGATTCAGTGA, the PBM binding z-score amounted to 5.49. Next, ATATGTAGGTTAGCTGGGGTCATTCACACTAGGC: 5.1. CGAACTAGGTCATTGACAGGACAATGAATAGTAA returned a PBM binding z-score of 2.47.

The sequence GCTGCTAGGTCAACTGATGGTCACCTAAAGCTCG displayed a PBM binding z-score of 2.31. The sequence CCTGCTAGGTCATGGTCAGCGAATCTACAGTATG gave a PBM binding z-score of 1.54. For the sequence CAAACTAGGTCACAGTGGTCAAAGTCCGTGCGTA, the PBM binding z-score was 2.4. As for CCTGCGAGGTCATGGTCAGCTAATCTACAGTATG, the PBM binding z-score is 4.6.

For the sequence CCTACTGGACCAAGGTCATTGATCAGTCAAAGCA, the PBM binding z-score came out at 3.46. As for CCTTACGGGTCACGTGGTTATAGCACGACGAGCG, the PBM binding z-score came out at 3.48. The figure for CGAACGAGGTCATCCAGGACAGTGAATACATTGA is 5.42; for CTCGAAAGGTCGTGCTCAGATGAGTATACCAAAC it is 3.44; for CCTTACGGGTCAAGGTTATAGCCCGGGTGGTACG it is 2.84.

The record behind these values is the supplement of paper PMC6555819.
